Compound activity: PubChem BioAssay, National Center for Advancing Translational Sciences (NCATS)
Only some compounds are listed: those with a hit (about 9.9% of all), similar ones and a draw of the others.
HPGD inh = inhibitors of human 15-hydroxyprostaglandin dehydrogenase (HPGD); purified HPGD, NADH fluorescence kinetic, PGE2 substrate; Potency, µM, for the others: at the highest dose activity change, negative = inhibition, usual class: inhibitors; hit rate 4.3% among 150,000; P15428
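NADH formation kinetics: reaction with 30 uM PGE2 and 1 mM NAD+ (final), 20 nM enzyme, Tris-HCl pH 8 with Tween 20, after 15 min compound preincubation at room temperature. Fluorescence change, last versus first of five reads.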
ALDH1A1 block = blocks purified human ALDH1A1 activity. P00352. Purified ALDH1A1, NADH fluorescence, propionaldehyde substrate. Potency, µM (titrated, usually from 75.3 µM), for the others: top-dose activity, negative = inhibition, usual class: inhibitors. hit rate 7.3% among 220,000;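 further: plate controls were no enzyme wells and a reference inhibitor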
Target sequence (P00352 whole entry, looked up): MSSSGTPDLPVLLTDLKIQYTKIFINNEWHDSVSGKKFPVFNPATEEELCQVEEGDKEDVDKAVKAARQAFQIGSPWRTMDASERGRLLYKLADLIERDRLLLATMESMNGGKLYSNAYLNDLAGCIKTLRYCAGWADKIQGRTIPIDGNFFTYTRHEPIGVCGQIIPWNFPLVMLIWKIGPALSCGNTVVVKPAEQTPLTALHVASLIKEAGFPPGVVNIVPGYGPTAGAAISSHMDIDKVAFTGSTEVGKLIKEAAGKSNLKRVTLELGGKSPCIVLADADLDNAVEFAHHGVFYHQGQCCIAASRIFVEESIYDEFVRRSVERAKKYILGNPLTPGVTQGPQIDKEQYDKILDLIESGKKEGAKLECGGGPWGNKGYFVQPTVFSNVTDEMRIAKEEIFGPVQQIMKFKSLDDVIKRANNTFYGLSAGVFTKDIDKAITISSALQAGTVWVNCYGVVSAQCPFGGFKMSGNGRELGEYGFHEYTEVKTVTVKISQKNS
Tau fibril ThT = tau fibrillization inhibition (ThT binding); P10636; recombinant tau K18 P301L, heparin-induced fibrillization, ThT fluorescence; Potency, µM (top dose mostly 57.4 µM), without a hit: at the top dose activity, negative = inhibition, most hits filed as inhibitors; hit rate 2.1% among 270,000; AID 1460; active means well fitted curve in the direction sought with a large enough effect; inconclusive means small, poorly fitted or top-dose-only effect, or another doubt; inactive means no such curve, though single readings can be large; an effect the other way counts as inactive or inconclusive; further: nearly all actives have a fitted effect of over 55% in size
Target sequence (P10636 561-689 P618L limits assumed): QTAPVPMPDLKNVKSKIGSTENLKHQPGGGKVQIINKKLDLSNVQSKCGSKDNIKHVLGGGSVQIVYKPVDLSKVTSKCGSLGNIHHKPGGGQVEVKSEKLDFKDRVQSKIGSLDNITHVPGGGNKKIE
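Fibril formation assay: tau K18 P301L at 15 uM with trace Alexa 594 label, heparin inducer 20 uM, pH 7 sodium acetate buffer, 37 C for 6 hr; endpoint ThT signal.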
Tau fluor counter = counter-screen for tau fibril formation inhibitors. tau K18 P301L (four-repeat tau fragment) Alexa594 fluorescence, heparin fibrillization. Potency, µM (top dose mostly 57.7 µM), without a hit: at the top dose activity change, negative = decrease. hit rate 0.93% among 280,000; active means well fitted curve in the direction sought with a large enough effect; inconclusive means small, poorly fitted or top-dose-only effect, or another doubt; inactive means no such curve, though single readings can be large; an effect the other way counts as inactive or inconclusive; further: nearly all actives have a fitted effect of over 55% in size
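Human K18 P301L tau (15 uM unlabeled plus 0.24 uM Alexa 594-labeled, final) in 100 mM sodium acetate pH 7 was mixed with compound and 20 uM heparin and incubated 6 hr at 37 C.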
KDM4E inh = JMJD2E (human) inhibition | JMJD2E catalytic domain, FDH-coupled NADH fluorescence (FDH is formaldehyde dehydrogenase) | B2RXH2 | hit rate 1.6% among 230,000 | Potency, µM (doses to about 57.1 µM), inactives show top-dose activity change, negative = inhibition, most hits filed as inhibitors;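 further: 0% = wells with enzyme and -100% = buffer wells without enzyme; nearly all actives have a fitted effect of over 50% in size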
Tau fibril FP = blocks human tau fibril formation measured by polarization | AID 1468 | P10636 | hit rate 0.39% among 280,000 | K18 P301L tau heparin fibrillization, Alexa594 FP, 6 h | Potency, µM (doses to about 57.7 µM), without a hit: at the top dose activity, negative = inhibition, actives largely listed as inhibitors; active means well fitted curve in the direction sought with a large enough effect; inconclusive means small, poorly fitted or top-dose-only effect, or another doubt; inactive means no such curve, though single readings can be large; an effect the other way counts as inactive or inconclusive; further: nearly all actives have a fitted effect of over 55% in size
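Human K18 P301L fragment (15 uM unlabeled plus 0.24 uM Alexa 594-labeled) in 100 mM sodium acetate pH 7 with compound, aggregation induced by 20 uM heparin for 6 hr at 37 C. ThT (30 uM) added for 1 hr, then Alexa 594 FP read.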
Active calls of the source: *; ? = inconclusive; . = no result given; [ ] = another dose, or the depositor's remark. Unless noted, the call rests on the fitted dose curve; in most records, active means well fitted inhibition curve with a large enough effect (not every such curve was filed as active); inconclusive means small, poorly fitted or top-dose-only effect, or another doubt; inactive means no such curve, though single readings can be large or run the other way. Unless noted, on the % scale 0 is the no-effect control and ±100 the full control effect; potency means the concentration at half of the fitted maximal effect.

SMILES | HPGD inh | ALDH1A1 block | Tau fibril ThT | Tau fluor counter | KDM4E inh | Tau fibril FP
CC1C/C(=N/Nc2nc3ccccc3[nH]2)CC(C)(C)C1 (stereo unspecified) | -9% | ? | ? | ? | -17% | -6%
COc1ccc(CNc2ccc(-c3ccc(OC)cc3)nn2)cc1 | -11% | 2% | ? | -8% | 3% | -8%
CN(C)/C=C/C(=O)c1ccc(Br)cc1 | . | -15% | -7% | -1% | -1% | 11%
COc1cc(/C=C(\C#N)c2nc3ccc(C)cc3[nH]2)ccc1OC(C)C | . | . | ? | ? | . | -8%
CCOC(=O)CNS(=O)(=O)c1ccc2c3c(cccc13)C(=O)N2CC | . | ? | 1% | -2% | ? | 0%
c1ccc(CCn2c3ccccc3c3nnc(SCc4ccc5nonc5c4)nc32)cc1 | -19% | ? | -9% | -24% | -26% | -9%
O=C1OC(c2ccccc2)c2ccccc21 (stereo unspecified) | -10% | 14µM* | -9% | -8% | -7% | -1%
O=C(O)Cn1cccc1C(=O)c1ccccc1 | -23% | 14µM* | 8.9µM* | ? | -14% | 4%
Cc1cc(C)cc(NC(=O)Cn2cc3c(n2)CCCCC3)c1 | 20µM* | -8% | -4% | -7% | 4% | 2%
CCN(CC)CCCNC(=O)c1nn(C)c2c1CSc1ccccc1-2 | . | . | ? | 25µM*[quencher] | . | ?
Cc1cc(C)cc(NC(=O)c2ccc3c(O)c(S(=O)(=O)c4ccccc4)c(=O)[nH]c3c2)c1 | . | . | 9% | 4% | . | -6%
CC(=O)c1c(C)[nH]c(C(=O)Nc2nc(-c3ccc(-c4ccccc4)cc3)cs2)c1C | ? | ? | 2% | ? | ? | 40µM*
Cc1ccc(-n2c(SCC(=O)NCC3CCCO3)nc3c(c2=O)SCC3)cc1 (stereo unspecified) | -27% | 25µM* | 8% | 11% | 3% | 6%
O=C(O)CCCNS(=O)(=O)c1ccc2ccccc2c1 | -14% | 3.2µM* | -7% | 5% | 3% | 11%
O=C(Nc1cccnc1)c1ccc2nc(-c3ccccc3)c(-c3ccccc3)nc2c1 | . | 18µM* | -18% | ? | ? | ?
CC1CCN(C(=O)c2ccc(S(=O)(=O)Cc3cccc(F)c3)c([N+](=O)[O-])c2)CC1 | -25% | 25µM* | ? | -22% | -1% | -5%
O=C(CNC(=S)NC(=O)c1cccs1)c1ccccc1 | -18% | 7.9µM* | 8% | 4% | 8% | ?
Cc1cc(O)c(C=O)c(O)c1C(=O)O | -9% | -10% | ? | -17% | 2% | -12%
CC(O)CNCCNCc1c(OCc2ccccc2)ccc2ccccc12 (stereo unspecified) | -9% | 28µM* | 12% | 5% | 11% | 5%
CCCN1CCN(CCCNC(=O)Cn2nc(C)n3c(cc4cc(F)ccc43)c2=O)CC1 | . | . | 4% | 6% | . | -2%
N#C/C(=C\c1ccccc1)C(=O)Nc1sc2c(c1C(N)=O)CCC2 | . | . | 1.4µM* | -7% | . | 8%
CCCCn1c(SC(C)C(N)=O)nc2cc(C(=O)OC)ccc2c1=O (stereo unspecified) | -15% | 0.6µM* | -4% | 0% | 16% | -3%
CCc1nnc(NC(=O)c2sc3nc4c(cc3c2N)CCCCC4)s1 | ? | ? | 1.4µM* | -18% | ? | 17%
O=c1cc(C(F)(F)F)nc(-c2cccnc2)[nH]1 | . | 1% | -9% | -1% | 4% | -1%
Cc1sc2nc3c(C(=O)N4CCCC4)cc(C(=O)c4ccccc4O)cn3c(=O)c2c1C | . | 20µM* | ? | -9% | ? | 3%
SMILES | HPGD inh | ALDH1A1 block | Tau fibril ThT | Tau fluor counter | KDM4E inh | Tau fibril FP
O=C(c1ccccc1)N1CCCCCC1 | 4.5µM* | 7% | -7% | -4% | 0% | 9%
CC(=O)C1=C(O)C(=O)N(C2CCCCC2)C1c1ccccc1 (stereo unspecified) | -17% | 22µM* | -18% | 1% | 1% | 1%
CCCCNS(=O)(=O)c1ccc2nc(SCC(=O)N3CC(C)OC(C)C3)[nH]c2c1 (stereo unspecified) | 16µM* | ? | -9% | -6% | -2% | -2%
CCCOC(=O)c1ccc(NC(=O)c2ccoc2C)cc1 | 32µM* | ? | 12% | -2% | -4% | -8%
O=C(c1ccc(Cl)cc1)c1ccc(OCC(=O)N2CCOCC2)cc1 | 28µM* | ? | 2% | 1% | ? | 12%
Cc1ccc(C(C)C)c(OCc2ccc(-c3nnco3)cc2)c1 | 10µM* | -12% | ? | -13% | -12% | 3%
O=C(O)CCS(=O)(=O)c1cccc2cccnc12 | -15% | -9% | -6% | 4% | -1% | 1%
N#Cc1ccccc1NC1=CC(=O)CCC1 | -12% | 9% | 2% | 4% | -3% | 6%
CCn1nnnc1NCc1ccc(N2CCCC2)cc1 | -13% | 35µM* | -17% | -16% | -2% | -1%
CSc1nncc(/C(C)=N/O)n1 | -8% | 3% | 7% | 20% | 3% | 3%
O=C1NC(=Nc2ccccc2)S/C1=C\C=C\c1ccco1 | 28µM* | 14% | 4% | 0% | -3% | 1%
c1ccc(-c2nc3cnccn3c2Nc2ccc3c(c2)OCCO3)cc1 | -19% | 0% | -14% | -26% | 2% | 10%
Cc1nnc(SCC(=O)c2ccc(Cl)cc2)n(N)c1=O | . | ? | ? | -14% | -13% | ?
CC(C)CCOc1ncnc2c1sc1nc3c(cc12)CSC(C)(C)C3 | ? | 1.1µM* | ? | -12% | 12% | 3%
Cc1cc(C)nc(-n2nc(C)cc2NC(=O)CN2CCCC2)n1 | . | ? | -2% | 2% | -5% | 3%
CC(=O)NNC(=S)NC(=O)c1ccc(C)cc1 | . | ? | ? | 2%[2.34 µM] | -10% | 4%[2.34 µM]
Cc1ccc2ncc(C(=O)NCc3ccccc3Cl)c(=O)n2c1 | . | . | 3% | 1% | . | 3%
CC(C)(C)CC(C)(C)NC(=O)Nc1cccc([N+](=O)[O-])c1 | . | 4% | -3% | ? | 9% | -3%
Cc1ccc(C(=O)NC(=S)NNC(=O)COc2ccccc2C)cc1 | . | 11µM* | ? | -11% | 17% | 1%
COc1ccc(N2CCC(CNC(=O)Nc3ccc(OC)cc3OC)C2)cc1 (stereo unspecified) | -9% | ? | 14µM* | ? | ? | -6%
